Test results taken from the supplement of paper PMC11732987, “Enantioselective OTUD7B fragment discovery through chemoproteomics screening and high-throughput optimisation” (Communications Chemistry, 2025).

Legend:
Experiment in all cases: log2 ratio of Biotin-Ahx-Ub-VS probe labelling (fragment/DMSO); higher = less target engagement (more negative = stronger competition), active = hit call of the paper (q ≤ 0.05, log2 ratio ≤ -1)
Conditions in all cases: compound concentration: 200 uM; treatment time: 3 h
[1] = target: T1, USP19 (UniProt O94966)
T1 sequence (whole entry): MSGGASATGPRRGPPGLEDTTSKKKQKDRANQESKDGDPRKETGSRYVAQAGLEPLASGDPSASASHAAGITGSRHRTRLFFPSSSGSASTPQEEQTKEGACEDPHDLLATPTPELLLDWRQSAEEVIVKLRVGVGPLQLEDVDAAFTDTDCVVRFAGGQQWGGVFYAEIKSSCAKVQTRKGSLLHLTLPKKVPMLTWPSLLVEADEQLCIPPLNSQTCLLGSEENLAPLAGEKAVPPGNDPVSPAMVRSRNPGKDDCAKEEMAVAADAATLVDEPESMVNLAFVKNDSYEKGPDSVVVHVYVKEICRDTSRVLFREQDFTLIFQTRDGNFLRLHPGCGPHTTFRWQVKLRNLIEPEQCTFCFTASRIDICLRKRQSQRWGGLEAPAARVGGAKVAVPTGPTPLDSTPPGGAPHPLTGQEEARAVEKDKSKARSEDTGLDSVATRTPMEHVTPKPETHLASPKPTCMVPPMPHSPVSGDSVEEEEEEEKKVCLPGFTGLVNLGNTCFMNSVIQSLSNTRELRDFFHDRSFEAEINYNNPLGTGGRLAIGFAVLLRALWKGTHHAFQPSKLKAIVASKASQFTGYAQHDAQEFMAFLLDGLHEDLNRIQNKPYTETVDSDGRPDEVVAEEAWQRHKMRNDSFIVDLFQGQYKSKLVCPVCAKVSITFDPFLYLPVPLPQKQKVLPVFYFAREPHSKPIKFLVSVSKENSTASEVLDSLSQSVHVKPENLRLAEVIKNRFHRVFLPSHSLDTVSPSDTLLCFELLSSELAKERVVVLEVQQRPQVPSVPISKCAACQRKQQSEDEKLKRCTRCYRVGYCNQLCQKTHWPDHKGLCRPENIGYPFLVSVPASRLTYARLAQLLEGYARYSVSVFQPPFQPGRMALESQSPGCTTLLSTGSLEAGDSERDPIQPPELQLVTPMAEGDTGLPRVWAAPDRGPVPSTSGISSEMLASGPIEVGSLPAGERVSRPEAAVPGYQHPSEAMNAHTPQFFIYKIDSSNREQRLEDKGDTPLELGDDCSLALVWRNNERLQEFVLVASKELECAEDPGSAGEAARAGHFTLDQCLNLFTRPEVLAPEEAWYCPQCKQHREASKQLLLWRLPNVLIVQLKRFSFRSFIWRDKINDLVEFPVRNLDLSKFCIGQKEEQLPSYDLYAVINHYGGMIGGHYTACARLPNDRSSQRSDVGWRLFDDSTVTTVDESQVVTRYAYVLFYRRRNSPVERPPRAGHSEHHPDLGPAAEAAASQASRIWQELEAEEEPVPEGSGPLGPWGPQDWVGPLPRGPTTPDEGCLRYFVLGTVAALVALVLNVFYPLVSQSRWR
Summary of the method: (§1)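 HEK293T lysate (495 µg per sample, in Tris/CHAPS/IGEPAL buffer with protease inhibitors) was treated in triplicate with fragment at 200 µM or with DMSO for 3 h. It was then treated with Biotin-Ahx-Ub-VS (0.5 µM final) for 1 h. Labelled DUBs were NeutrAvidin-enriched, digested with LysC and trypsin, and run by diaPASEF LC-MS/MS. Spectronaut label-free quantities were global-median-normalised. Values are average log2 ratios fragment/DMSO by unpaired t-test, using proteins with ≥2 unique peptides.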

[2] = target: USP24 (UniProt Q9UPU5)
Summary of the method: as §1

[3] = target: T2, USP25 (UniProt Q9UHP3)
T2 sequence (whole entry): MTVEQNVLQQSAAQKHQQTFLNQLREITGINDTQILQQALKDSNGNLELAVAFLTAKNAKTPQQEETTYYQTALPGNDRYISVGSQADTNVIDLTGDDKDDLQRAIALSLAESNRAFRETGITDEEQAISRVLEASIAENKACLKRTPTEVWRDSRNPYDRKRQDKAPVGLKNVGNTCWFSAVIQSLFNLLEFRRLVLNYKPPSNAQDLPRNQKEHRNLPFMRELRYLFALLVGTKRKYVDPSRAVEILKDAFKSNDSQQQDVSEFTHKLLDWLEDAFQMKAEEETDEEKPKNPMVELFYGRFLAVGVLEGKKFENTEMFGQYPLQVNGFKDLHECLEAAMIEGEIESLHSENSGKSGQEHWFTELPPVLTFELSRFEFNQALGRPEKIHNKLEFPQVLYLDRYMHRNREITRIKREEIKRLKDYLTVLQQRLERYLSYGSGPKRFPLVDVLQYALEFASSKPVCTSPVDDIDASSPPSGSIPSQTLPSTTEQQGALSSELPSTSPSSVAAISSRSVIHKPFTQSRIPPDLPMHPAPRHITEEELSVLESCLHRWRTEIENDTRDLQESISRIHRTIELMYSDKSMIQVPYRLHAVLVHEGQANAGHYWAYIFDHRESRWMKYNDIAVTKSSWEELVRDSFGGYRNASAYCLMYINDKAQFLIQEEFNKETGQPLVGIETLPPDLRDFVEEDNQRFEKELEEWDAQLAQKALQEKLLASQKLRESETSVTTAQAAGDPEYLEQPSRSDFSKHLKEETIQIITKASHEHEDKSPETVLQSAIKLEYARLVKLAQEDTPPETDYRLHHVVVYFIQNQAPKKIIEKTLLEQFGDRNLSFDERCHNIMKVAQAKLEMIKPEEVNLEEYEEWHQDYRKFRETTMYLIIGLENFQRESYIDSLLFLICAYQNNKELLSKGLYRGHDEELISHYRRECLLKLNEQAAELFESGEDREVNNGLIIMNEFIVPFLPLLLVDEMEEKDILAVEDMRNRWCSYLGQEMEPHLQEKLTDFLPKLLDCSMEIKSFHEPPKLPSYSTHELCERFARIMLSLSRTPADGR
Summary of the method: as §1

[4] = target: T3, USP28 (UniProt Q96RU2)
T3 sequence (whole entry): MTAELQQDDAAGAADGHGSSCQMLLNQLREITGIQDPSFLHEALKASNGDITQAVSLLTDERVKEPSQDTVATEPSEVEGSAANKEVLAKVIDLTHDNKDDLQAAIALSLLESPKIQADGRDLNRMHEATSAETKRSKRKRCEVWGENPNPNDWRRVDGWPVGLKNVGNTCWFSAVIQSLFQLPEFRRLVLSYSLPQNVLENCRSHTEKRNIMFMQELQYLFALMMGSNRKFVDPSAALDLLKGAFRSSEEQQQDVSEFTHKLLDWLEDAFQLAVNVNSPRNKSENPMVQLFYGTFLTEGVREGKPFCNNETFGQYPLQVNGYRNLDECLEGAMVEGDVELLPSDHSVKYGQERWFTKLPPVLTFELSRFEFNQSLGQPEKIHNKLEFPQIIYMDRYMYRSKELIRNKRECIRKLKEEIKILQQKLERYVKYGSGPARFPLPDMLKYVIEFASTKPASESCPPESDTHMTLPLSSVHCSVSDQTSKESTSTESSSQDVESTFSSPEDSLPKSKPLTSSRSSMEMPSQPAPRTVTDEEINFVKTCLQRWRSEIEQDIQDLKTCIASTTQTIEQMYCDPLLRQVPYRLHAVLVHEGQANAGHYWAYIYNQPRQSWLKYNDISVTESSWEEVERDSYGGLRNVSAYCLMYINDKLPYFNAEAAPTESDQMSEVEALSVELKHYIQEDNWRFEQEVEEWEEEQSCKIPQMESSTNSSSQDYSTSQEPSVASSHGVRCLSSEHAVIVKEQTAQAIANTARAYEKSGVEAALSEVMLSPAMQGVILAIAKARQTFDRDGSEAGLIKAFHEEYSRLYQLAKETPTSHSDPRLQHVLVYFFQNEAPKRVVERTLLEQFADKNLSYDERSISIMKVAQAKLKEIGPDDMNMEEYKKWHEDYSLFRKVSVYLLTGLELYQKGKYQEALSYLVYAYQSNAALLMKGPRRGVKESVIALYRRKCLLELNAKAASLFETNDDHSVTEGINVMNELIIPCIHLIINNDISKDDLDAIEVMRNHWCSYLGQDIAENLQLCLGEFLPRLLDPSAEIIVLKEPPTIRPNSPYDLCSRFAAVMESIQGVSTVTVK
Summary of the method: as §1

Measured: log2 ratio of Biotin-Ahx-Ub-VS probe labelling

USP24, sequence (Q9UPU5 whole entry): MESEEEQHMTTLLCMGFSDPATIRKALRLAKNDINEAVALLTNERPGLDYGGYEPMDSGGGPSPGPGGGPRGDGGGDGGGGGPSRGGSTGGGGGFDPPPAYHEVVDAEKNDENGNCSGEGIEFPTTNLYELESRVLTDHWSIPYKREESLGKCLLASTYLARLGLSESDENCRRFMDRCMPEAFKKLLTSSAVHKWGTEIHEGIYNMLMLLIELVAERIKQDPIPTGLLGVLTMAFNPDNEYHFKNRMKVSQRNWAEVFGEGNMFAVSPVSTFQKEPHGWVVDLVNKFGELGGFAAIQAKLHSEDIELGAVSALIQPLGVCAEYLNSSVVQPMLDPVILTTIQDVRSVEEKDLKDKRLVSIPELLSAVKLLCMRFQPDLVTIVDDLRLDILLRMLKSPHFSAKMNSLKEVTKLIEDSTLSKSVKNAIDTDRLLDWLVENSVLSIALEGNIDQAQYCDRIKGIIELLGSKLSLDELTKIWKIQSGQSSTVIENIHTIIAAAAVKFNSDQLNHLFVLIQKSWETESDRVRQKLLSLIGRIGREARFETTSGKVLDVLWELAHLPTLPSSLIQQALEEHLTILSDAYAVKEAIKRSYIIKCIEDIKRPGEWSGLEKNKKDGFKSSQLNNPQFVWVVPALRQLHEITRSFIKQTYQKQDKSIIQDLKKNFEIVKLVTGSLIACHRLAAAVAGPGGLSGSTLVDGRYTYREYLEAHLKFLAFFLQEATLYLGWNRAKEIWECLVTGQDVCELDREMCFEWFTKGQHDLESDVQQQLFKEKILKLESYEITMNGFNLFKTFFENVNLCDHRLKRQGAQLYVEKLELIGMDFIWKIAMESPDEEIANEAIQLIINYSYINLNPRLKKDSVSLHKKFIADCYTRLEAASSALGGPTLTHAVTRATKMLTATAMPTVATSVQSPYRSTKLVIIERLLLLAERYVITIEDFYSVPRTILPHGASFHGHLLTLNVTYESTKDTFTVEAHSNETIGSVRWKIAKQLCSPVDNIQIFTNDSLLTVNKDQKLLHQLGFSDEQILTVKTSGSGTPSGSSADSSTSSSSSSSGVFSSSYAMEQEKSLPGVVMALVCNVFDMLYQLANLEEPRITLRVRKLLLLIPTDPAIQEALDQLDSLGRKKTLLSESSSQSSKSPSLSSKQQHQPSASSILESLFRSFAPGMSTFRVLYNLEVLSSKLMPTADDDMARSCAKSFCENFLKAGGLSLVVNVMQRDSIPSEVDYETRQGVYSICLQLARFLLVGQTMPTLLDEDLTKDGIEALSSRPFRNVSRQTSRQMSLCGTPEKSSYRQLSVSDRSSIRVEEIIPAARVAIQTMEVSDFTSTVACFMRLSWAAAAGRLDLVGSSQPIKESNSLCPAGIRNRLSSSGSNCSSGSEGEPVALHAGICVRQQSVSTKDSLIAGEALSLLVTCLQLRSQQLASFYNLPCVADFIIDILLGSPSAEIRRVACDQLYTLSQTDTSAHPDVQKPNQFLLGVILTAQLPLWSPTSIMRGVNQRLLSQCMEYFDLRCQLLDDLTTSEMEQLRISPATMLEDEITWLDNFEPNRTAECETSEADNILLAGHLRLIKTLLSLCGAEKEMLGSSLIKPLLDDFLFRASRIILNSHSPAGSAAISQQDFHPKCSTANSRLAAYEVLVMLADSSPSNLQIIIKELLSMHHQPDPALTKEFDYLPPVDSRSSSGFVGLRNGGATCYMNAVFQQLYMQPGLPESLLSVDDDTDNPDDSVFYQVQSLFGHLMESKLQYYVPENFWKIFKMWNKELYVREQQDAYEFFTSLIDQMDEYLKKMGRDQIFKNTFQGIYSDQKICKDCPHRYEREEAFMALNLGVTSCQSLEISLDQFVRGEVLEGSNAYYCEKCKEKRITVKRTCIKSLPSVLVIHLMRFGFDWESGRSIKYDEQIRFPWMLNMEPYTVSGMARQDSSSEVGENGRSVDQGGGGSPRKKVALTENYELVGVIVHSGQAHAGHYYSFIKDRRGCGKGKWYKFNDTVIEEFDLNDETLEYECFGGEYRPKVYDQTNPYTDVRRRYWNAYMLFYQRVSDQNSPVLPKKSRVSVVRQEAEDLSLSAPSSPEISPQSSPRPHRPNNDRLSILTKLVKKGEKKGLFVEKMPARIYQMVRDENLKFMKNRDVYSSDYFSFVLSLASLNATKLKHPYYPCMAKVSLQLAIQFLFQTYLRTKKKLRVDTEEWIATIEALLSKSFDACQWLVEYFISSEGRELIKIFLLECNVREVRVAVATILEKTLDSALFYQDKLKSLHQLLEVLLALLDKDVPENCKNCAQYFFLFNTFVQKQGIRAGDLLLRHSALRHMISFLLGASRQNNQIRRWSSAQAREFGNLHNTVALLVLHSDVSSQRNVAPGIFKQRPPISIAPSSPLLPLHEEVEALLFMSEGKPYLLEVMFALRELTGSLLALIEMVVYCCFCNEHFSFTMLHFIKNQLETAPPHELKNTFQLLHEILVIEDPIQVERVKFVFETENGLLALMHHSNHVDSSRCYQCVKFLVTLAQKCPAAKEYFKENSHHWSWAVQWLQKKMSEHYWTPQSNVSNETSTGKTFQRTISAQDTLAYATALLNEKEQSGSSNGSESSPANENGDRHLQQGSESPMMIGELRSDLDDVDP

COc1ccccc1C(C)NC(=O)CCl (centres undefined)
inactive: [1] -0.243 | [2] -0.363 | [3] -0.536 | [4] -0.666
